# Data reported in PubChem BioAssay AID2546 (National Center for Advancing Translational Sciences (NCATS), 2010).
# Out of some 310,000 compounds screened, about 11,000 (3.5%) were called active. A call without a number means that no potency is given here. Inconclusive results (about 8%) are left out. The call rests on the fitted dose curve; in most records, active means well fitted inhibition curve with a large enough effect; inconclusive means small, poorly fitted or top-dose-only effect, or effect the other way; inactive means flat fitted curve, though single readings scatter. Only a selection was taken, and actives are over-represented in it overall.
# Test: VP16 counterscreen qHTS for inhibitors of ROR gamma transcriptional activity;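 further: Gal4-VP16 expression switched on by copper sulfate through the metallothionein promoter; nearly all actives have a fitted effect of over 50% in size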
# Conditions: Drosophila S2 Gal4-VP16 UAS-luciferase, luminescence, 20 h; series mostly up to 53.6 µM
# Potency means the concentration at half of the fitted maximal effect.
row,Compound,Potency
1,Cc1nc2c(c(=O)n1Cc1ccco1)c1nc3ccccc3nc1n2Cc1ccccc1,inactive
2,Cc1cc2oc(=O)cc(CN3CCN(Cc4ccccc4)CC3)c2cc1C,inactive
3,COc1ccc(CNC(=O)c2cc(C(=O)C3CC3)c[nH]2)cc1,22.4 µM (active)
4,COc1ccc(NC(=O)CS(=O)(=O)c2ccccc2)cc1,inactive
5,COc1ccc(NC(=O)C2CCN(S(=O)(=O)c3ccc4[nH]c(=O)oc4c3)CC2)c(OC)c1,inactive
6,COc1cc(NC(=O)Nc2ccc(C)cc2)cc([N+](=O)[O-])c1,inactive
7,Cn1c(Nc2cccc(Cl)c2)nc2ccccc21,inactive
8,COC(=O)Cc1ccc(NC(=S)NCc2ccco2)cc1,inactive
9,COCCCNC(=O)[C@H]1N2C(=O)c3ccccc3C2SC1(C)C (stereo not given in full),inactive
10,Nc1c(C(=O)NCc2ccccc2)nnn1Cc1cccc(Cl)c1,inactive
11,COc1ccc(CNS(=O)(=O)c2cc(-c3cc(C)no3)ccc2C(C)C)cc1,inactive
12,Cc1csc(=NC(=O)c2ccccc2)n1CCO,inactive
13,COc1cc(OC)c(/C=N/NC(=O)c2ccc([N+](=O)[O-])cc2)cc1Br,inactive
14,O=C(Nc1ccccc1)OCc1cc(-c2ccc(Cl)cc2)on1,inactive
15,c1ccc(-c2cn3c(n2)CCc2ccc4cccnc4c2-3)cc1,7.94 µM (active)
16,COc1ccc(CCNC(=S)NC(=O)/C=C/c2ccc(C)cc2)cc1OC,10 µM (active)
17,Cc1csc(=Nc2ccccc2)n1CCO,inactive
18,Cc1ccc(-c2csc(NC3OC(=O)c4ccccc43)n2)cc1 (stereo not given),inactive
19,COC(=O)Cc1ccc(OCC(=O)Nc2ccc(OC(F)(F)F)cc2)cc1,inactive
20,Cc1c(Cl)cccc1NC(=O)NCc1ccc(C)n1C,inactive
21,S=c1[nH]nc(-c2cc(-c3ccsc3)n[nH]2)n1-c1ccccc1,inactive
22,CCn1c(/C=C/c2ccc([N+](=O)[O-])o2)nc2ccccc2c1=O,11.2 µM (active)

row,Compound,Potency
1,O=C(NC(=S)Nc1ccc(NC(=O)c2cccs2)cc1)c1ccc([N+](=O)[O-])cc1,inactive
2,CCc1ccc(N2CC(C(=O)N3CCCCCC3)CC2=O)cc1 (stereo not given),inactive
3,COc1ccc(CN2C3CCCC2CC(NC(=O)c2cccc(F)c2)C3)cc1 (stereo not given),inactive
4,O=C(N/N=C/c1ccc(OCc2ccccc2)cc1)c1ccc(O)cc1,11.2 µM (active)
5,CCOc1cc(/C=N/n2cnnc2)c(Br)cc1O,5.62 µM (active)
6,C/C(=N\NC(=O)NC1CCCCC1)c1ccc(OC(F)F)cc1OC(F)F,inactive
7,NS(=O)(=O)c1ccc(Nc2nc(-c3ccccc3)cs2)cc1,inactive
8,CCOc1cccc(/C=N/N2C(=O)CSC2=S)c1O,12.6 µM (active)
9,CCOC(=O)C1CCCN(CCSc2ccc(C)cc2)C1 (stereo not given),inactive
10,CCOC(=O)c1c(NC(=O)C2(C)Cc3ccccc3C(=O)O2)sc2c1CCCC2 (stereo not given),inactive
11,Cc1c2cnn(CC(=O)NCc3ccccn3)c(=O)c2c(C)n1Cc1ccc(Cl)cc1,inactive
12,COc1ccc(-c2nonc2NC(=O)c2oc3ccc(F)cc3c2C)cc1OC,inactive
13,Oc1c(C=Nc2cccc3nsnc23)ccc2ccccc12,inactive
14,COc1ccc(C(=O)Nc2ccc(C3(C#N)CCCC3)cc2)cc1OC,inactive
15,O=C(Nc1ccc(S(=O)(=O)N2CCOCC2)cc1)c1ccc2ncsc2c1,inactive
16,COc1ccc(-c2nn(-c3ccccc3)cc2C(=O)Nc2nccs2)cc1OC,22.4 µM (active)
17,Cc1cc(C)cc(NC(=O)NC2CCCCCCC2)c1,inactive
18,Cc1ccc(/C=N\n2c(-c3ccccc3)n[nH]c2=S)s1,8.91 µM (active)
19,CSCCC(NS(=O)(=O)c1ccc(C)cc1)C(=O)NCCc1c[nH]c2ccccc12 (stereo not given),inactive
20,CC(NC(=S)Nc1ccccc1)C1COc2ccccc2O1 (stereo not given),5.01 µM (active)
21,O=C(Nc1nc(-c2cccnc2)cs1)c1ccccc1F,inactive
22,CCC1(C)Cc2c(sc3nnn(CC(=O)Nc4ccc(Cl)cc4)c(=O)c23)CO1 (stereo not given),inactive

row,Compound,Potency
1,C=C1CCN(C(CC(C)C)C(=O)N2CCOCC2)S(=O)(=O)c2ccccc21 (stereo not given),inactive
2,O=C(N/N=C/c1ccc([N+](=O)[O-])cc1)c1c[nH]c2ccccc12,inactive
3,CC1=NN(C(=O)CCc2ccccc2O)C(O)(C(F)(F)F)C1 (stereo not given),12.6 µM (active)
4,COc1ccc(-c2cn(-c3ccc(OC)cc3)c(=S)[nH]2)cc1,1.41 µM (active)
5,O=[N+]([O-])c1cccc2ncccc12,inactive
6,CC(NC(=S)Nc1ccc(S(N)(=O)=O)cc1)c1ccc2c(c1)OCO2 (stereo not given),inactive
7,CN(C(=O)CN1C(=O)/C(=C/c2ccc(Cl)cc2)SC1=S)C1CCS(=O)(=O)C1 (stereo not given),inactive
8,CCOc1ccc(S(=O)(=O)N2CCCC(C(=O)N3CCC(C(N)=O)CC3)C2)cc1Cl (stereo not given),inactive
9,COCCCNC(=S)NNC(=O)C(O)(c1ccccc1)c1ccccc1,inactive
10,COc1ccc(-c2cc(C(=O)N3CCN(Cc4ccc5c(c4)OCO5)CC3)on2)cc1OC,inactive
11,Cc1ccc(C(=O)Nc2nnc(-c3cccs3)s2)cc1C,inactive
12,NC(N)=Nc1nc(-c2ccccc2)c2cc(Cl)ccc2n1,inactive
13,O=C(CN1CCOC1=O)N1CCCC(Nc2ccc(F)c(F)c2)C1 (stereo not given),inactive
14,CCCC(C)NC(=O)C1CCN(C(=O)C2CC(=O)N(c3ccc(C)cc3)C2)CC1 (stereo not given),inactive
15,COc1ccc(CCC(C)N2CCc3ccccc3C2)cc1 (stereo not given),inactive
16,CC(C)c1ccc(NC(=S)NC2CC3C=CC2C3)cc1 (stereo not given),11.2 µM (active)
17,C/C(=N\O)C1(C)N(O)C(C)(C)C(c2ccc(Br)cc2)=[N+]1[O-] (stereo not given),inactive
18,CCC(=O)Nc1nc(C)c(C(=O)Nc2cccc(Cl)c2)s1,inactive
19,CCn1c(/C=N/NC(=O)c2ccc(OC)cc2)nc2ccccc21,inactive
20,COc1ccc(CNc2cc(C)cc(C)c2)cc1OC,inactive
21,COc1ccc(CN2CC(C(=O)NC3CCCCC3)CC2=O)cc1 (stereo not given),inactive
